In all, about 5,500 compounds went through this assay and about 2,000 (36%) were called active. Not shown: some 18% with an inconclusive outcome. No stated cut-off is given here; in the data, active means normalized growth mostly below about 0.91 (no sharp cut-off); inconclusive means no clear call, values can overlap the other calls; inactive means mostly above about 0.92. The list shows a part of the results.
Assay: chemical genetic growth profiling, strain panel (AID 1159580);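 further: tested at 20 µM; growth read once vehicle control cultures reached saturation at 30 °C; 1 = growth at the plate median or of vehicle wells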
Conditions: growth OD

Measured: normalized growth

O=C1NC(=O)/C(=C/c2ccc(OS(=O)(=O)c3ccc(Cl)cc3)cc2)N1
inactive: S. cerevisiae deletion strains, locus YAL013W, strain DEP1, stronger effect = lower value 1 | S. cerevisiae deletion strains, locus YBR229C, strain ROT2, stronger effect = lower value 1.03 | S. cerevisiae deletion strains, locus YDL101C, strain DUN1, stronger effect = lower value 0.983 | S. cerevisiae deletion strains, locus YDL134C, strain PPH21, stronger effect = lower value 0.991 | S. cerevisiae deletion strains, locus YDR150W, strain NUM1, stronger effect = lower value 0.957 | S. cerevisiae deletion strains, locus YEL061C, strain CIN8, stronger effect = lower value 1.01 | S. cerevisiae deletion strains, locus YGR078C, strain PAC10, stronger effect = lower value 0.983 | S. cerevisiae deletion strains, locus YGR229C, strain SMI1, stronger effect = lower value 1.01 | S. cerevisiae deletion strains, locus YHR030C, strain SLT2, stronger effect = lower value 0.989 | S. cerevisiae deletion strains, locus YHR087W, strain rtc3, stronger effect = lower value 1.02 | S. cerevisiae deletion strains, locus YJL187C, strain SWE1, stronger effect = lower value 1.04 | S. cerevisiae deletion strains, locus YJR043C, strain POL32, stronger effect = lower value 0.982 | S. cerevisiae deletion strains, locus YJR075W, strain HOC1, stronger effect = lower value 1.03 | S. cerevisiae deletion strains, locus YLR039C, strain RIC1, stronger effect = lower value 1.02 | S. cerevisiae deletion strains, locus YLR058C, strain SHM2 (second series), stronger effect = lower value 1.02 | S. cerevisiae deletion strains, locus YLR085C, strain ARP6, stronger effect = lower value 0.999 | S. cerevisiae deletion strains, locus YLR262C, strain YPT6, stronger effect = lower value 0.996 | S. cerevisiae deletion strains, locus YML094W, strain GIM5, stronger effect = lower value 1 | S. cerevisiae deletion strains, locus YMR219W, strain ESC1, stronger effect = lower value 1.01 | S. cerevisiae deletion strains, locus YMR263W, strain SAP30, stronger effect = lower value 1 | S. cerevisiae deletion strains, locus YNL128W, strain TEP1, stronger effect = lower value 0.978 | S. cerevisiae deletion strains, locus YNL153C, strain GIM3, stronger effect = lower value 0.99 | S. cerevisiae deletion strains, locus YNL298W, strain CLA4 (second series), stronger effect = lower value 0.976 | S. cerevisiae deletion strains, locus YNL322C, strain KRE1, stronger effect = lower value 0.998 | S. cerevisiae deletion strains, locus YNR030W, strain Alg12, stronger effect = lower value 1 | S. cerevisiae deletion strains, locus YPL055C, strain LGE1, stronger effect = lower value 1.06 | S. cerevisiae deletion strains, locus YPL241C, strain CIN2, stronger effect = lower value 1 | S. cerevisiae deletion strains, locus YPR135W, strain CTF4, stronger effect = lower value 0.978 | S. cerevisiae strains, strain wild type, stronger effect = lower value 0.964

— PubChem BioAssay AID1159580 (chemical genetic matrix, 2015)
